Measurements published in the supplement of paper PMC3545927.
This is one part of the list. No count for the full screen is at hand.

Target: furin, P09958
Assay: furin cleavage Z-score vs untreated control; higher = more cleavage, active = 3.5 or more, inactive = 1 or less, 8 variable residues between constant flanks
Procedure, shortened: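 Abundance of DNA freed from bead-bound 8-mer peptide–cDNA fusions by purified furin was measured as sequencing read counts after PCR adapter tagging. Cutting ran 7.5, 15 or 30 min in 0.01 ml of 50 mM HEPES pH 7.5 with CaCl2 and NaCl at 1:10 enzyme:substrate. The cleavage Z-score expresses these log counts against furin-free reactions after lowess adjustment and median absolute deviation scaling.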

Sequence of furin, P09958 (P09958 whole entry): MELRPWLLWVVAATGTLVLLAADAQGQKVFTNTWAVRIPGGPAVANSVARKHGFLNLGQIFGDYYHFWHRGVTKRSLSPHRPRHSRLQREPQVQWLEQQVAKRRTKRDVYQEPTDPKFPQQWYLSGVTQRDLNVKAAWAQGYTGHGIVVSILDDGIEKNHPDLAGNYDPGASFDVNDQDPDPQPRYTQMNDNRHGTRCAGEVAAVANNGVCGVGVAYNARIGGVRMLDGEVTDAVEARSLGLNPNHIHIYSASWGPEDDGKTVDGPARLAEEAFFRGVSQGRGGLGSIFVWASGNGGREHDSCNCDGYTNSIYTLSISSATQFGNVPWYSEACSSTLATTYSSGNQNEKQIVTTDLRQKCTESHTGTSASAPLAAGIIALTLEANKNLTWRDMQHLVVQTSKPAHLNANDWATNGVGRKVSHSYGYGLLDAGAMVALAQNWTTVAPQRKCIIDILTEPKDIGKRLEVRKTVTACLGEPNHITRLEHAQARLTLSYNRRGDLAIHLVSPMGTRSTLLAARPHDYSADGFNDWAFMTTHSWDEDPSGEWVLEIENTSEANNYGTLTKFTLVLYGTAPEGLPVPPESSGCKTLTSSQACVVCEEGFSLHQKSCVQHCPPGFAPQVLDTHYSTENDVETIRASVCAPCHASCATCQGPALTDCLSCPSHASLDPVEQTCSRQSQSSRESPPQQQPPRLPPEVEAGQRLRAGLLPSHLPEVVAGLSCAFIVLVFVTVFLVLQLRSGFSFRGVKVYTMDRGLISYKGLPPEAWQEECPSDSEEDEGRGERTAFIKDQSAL

| Sequence | furin cleavage Z-score (7.5 min) | furin cleavage Z-score (15 min) | furin cleavage Z-score (30 min) |
| --- | --- | --- | --- |
| CAVVKCSMSYAGNASASA [HC2034] | 0.0381 (inactive) | 0.000409 (inactive) | 0.298 (inactive) |
| CARMIRTNEAAGNASASA [FS-3000] | 0.282 (inactive) | 0.0077 (inactive) | 0.743 (inactive) |
| CAVLEDGVNYAGNASASA [HC239] | -0.545 (inactive) | -2.21 (inactive) | 0.0229 (inactive) |
| CAHRSRDGRYAGNASASA [FS-797] | 0.199 (inactive) | 1.41 | 0.834 (inactive) |
| CARMIRRRRYAGNASASA [FS-1652] | 10.9 (active) | 13.2 (active) | 9.13 (active) |
| CAVVKRPRRYAGNASASA [FS-314] | 9.96 (active) | 10.8 (active) | 10 (active) |
| CAVLHRRRRYAGNASASA [FS-891] | 9.61 (active) | 10.5 (active) | 9.16 (active) |
| CAKRWRRRRYAGNASASA [FS-1350] | 10.3 (active) | 12 (active) | 9.1 (active) |
| CAVLARMMRPAGNASASA [FS-966] | -0.155 (inactive) | 0.612 (inactive) | -0.556 (inactive) |
| CAVVCCSMRYAGNASASA [HC2073] | 0.763 (inactive) | 0.207 (inactive) | 0.313 (inactive) |
| CAYMSKAHGIAGNASASA [HC794] | -0.614 (inactive) | -0.299 (inactive) | 0.089 (inactive) |
| CANYTIFKIRAGNASASA [HC472] | -0.135 (inactive) | 0.367 (inactive) | -0.43 (inactive) |
| CAELPCHRPSAGNASASA [HC2325] | 0.967 (inactive) | -0.4 (inactive) | 0.0984 (inactive) |
| CAEVPCHWPSAGNASASA [HC2368] | -0.575 (inactive) | -0.478 (inactive) | 0.531 (inactive) |
| CAVVCCQMSYAGNASASA [HC119] | -0.852 (inactive) | -0.183 (inactive) | 0.623 (inactive) |
| CADKNQVEGEAGNASASA [HC686] | -0.934 (inactive) | -0.739 (inactive) | -1.82 (inactive) |
| CAAKLMPQLPAGNASASA [HC1159] | 0.255 (inactive) | -0.546 (inactive) | 0.241 (inactive) |
| CAMNSRKGRYAGNASASA [FS-1237] | 1.23 | 0.312 (inactive) | 2.34 |
| CALVRRRRRYAGNASASA [FS-462] | 11 (active) | 12.3 (active) | 9.67 (active) |
| CALTLSPYYKAGNASASA [HC575] | -0.934 (inactive) | -0.768 (inactive) | -0.313 (inactive) |
| CALTLRMRRYAGNASASA [FS-1032] | 9.91 (active) | 10.2 (active) | 11.2 (active) |
| CAAHDGAGKRAGNASASA [HC1557] | -0.0785 (inactive) | 0.342 (inactive) | 0.362 (inactive) |
| CAVEMEECSQAGNASASA [HC1790] | 0.132 (inactive) | -1.38 (inactive) | -1.19 (inactive) |
| CATTPCSGNWAGNASASA [HC1921] | 0.659 (inactive) | 0.815 (inactive) | -0.795 (inactive) |
| CAPVGSQLPCAGNASASA [HC1238] | 0.473 (inactive) | -1.27 (inactive) | 0.372 (inactive) |
| CAGVRATRKTAGNASASA [HC183] | 0.267 (inactive) | 0.577 (inactive) | 0.344 (inactive) |
| CAIREVPCHRAGNASASA [HC2424] | -0.0693 (inactive) | 1.33 | 2.41 |
| CAVIQMYTNVAGNASASA [HC709] | 0.334 (inactive) | -0.0874 (inactive) | -1.04 (inactive) |
